The campaign covered roughly 31,000 sequences. About 1,400 (4.5%) were called active.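 How the source made its calls: active means median seed-adjusted z-score above 1 or below -1; inactive means the rest.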 Only a selection was taken, and actives are over-represented in it overall.
experiment: Novel Modifiers of Survival Motor Neuron (SMN) Protein: Gene Identification via Genome-wide siRNA Screen; settings: HEK293T SMN2-luciferase reporter, siRNA knockdown, 72 h; actives lie on both sides
Excerpt: Spinal muscular atrophy (SMA) is the most common neuromuscular autosomal recessive disorder and one of the leading genetic causes of infant death. SMA results from mutations inducing loss of function or deletion in the survival of motor neuron-1 gene (SMN1), leading to deficiency of the survival motor neuron (SMN) protein. Although a second nearly identical gene, SMN2, is retained in humans, its expression primarily produces an aberrantly spliced isoform that is largely unstable and quickly degraded. We performed a genome-wide RNAi screen using a cell-based reporter assay to identify genes and pathways that modulate SMN protein stability. The screen identified over 200 genes that led to the greatest increase or decrease in luciferase expression.
Using HEK293T cells stably expressing a luciferase reporter that combines the promoter and splicing based cassettes in tandem with the major portion of the native SMN2 cDNA with luciferase, we performed a genome-wide RNAi screen to identify modulators of SMN protein levels. Luciferase is expressed when full-length SMN protein is generated with luminescence signal proportional to SMN protein levels. Our luciferase-based reporter assay was used to screen Ambion Silencer Select Human Druggable Genome siRNA library (10418 genes, 3 unique siRNAs per gene) using lipid-based reverse transfection.
Briefly, 1 pmol of each siRNA was spotted to a well of a 384-well plate (Corning, Corning, NY) and 20 microL of serum-free DMEM containing […] of Lipofectamine RNAiMax (Life Technologies, Carlsbad, CA) was then added to each well. Transfected cells were maintained at 37 degrees C in 5% CO2 for 72 hours, 20 microL of ONE-Glo Reagent (Promega) was added to wells for luciferase quantification. Raw luminescence reads were normalized to Ambion(R) Silencer(R) Negative Control #2 siRNA, then log10 transformed. A robust statistical measure of median absolute deviation (MAD) to standardize siRNA activities from each screen. Common Seed Analysis was used to help prioritize clean hits as opposed to those appearing to arise from seed based off-target effects. Candidate modulators were defined as the genes having a MAD score greater than 1.0 or less than -1.0.

Sequence | median seed-adjusted z-score
GAUGAUCAGCUAUGAAAAATT against ZNF780A | 0.298 (inactive)
CGACAUAACUAUGUUCGGATT against ETF1 | -1.12 (active)
CUAUCCAACUCAAACGAUUTT against USP9Y | 0.012 (inactive)
GCAAGUCCCGCAAAAAGAATT against NEIL1 | -0.168 (inactive)
GCAGAAUUCUGACGAUGAUTT against LEO1 | 1.2 (active)
ACAUCGCCCUCAAACGGGATT against ACTL7A | 1.1 (active)
GCUAUAAGGUGGAACGGCATT against POLR2A | -3.81 (active)
GGGAAUGACUGGAAGACGATT against TTF1 | 1.76 (active)
CCAUGGAUGAGACUCCGUATT against PPP1R10 | 1.41 (active)
GGGCAGAAUUGGAAUGCGATT against CNTNAP4 | -0.414 (inactive)
CGAACCAUUUCAUCACGUATT against MARS2 | -0.00523 (inactive)
GCCUACUUCAUUCAUCAUATT against KSR1 | 0.0873 (inactive)
GAGAGAUAUUGAUCGACUUTT against ARG2 | -0.796 (inactive)
CCCAUUUCGGACUCCAAAATT against IRX3 | -0.285 (inactive)
CUAUCCACCAUACAUUUCATT against NTM | 0 (inactive)
GACUCUCUGAGGUAGAAAATT against EPN3 | 0.184 (inactive)
GAGCUGAAGUCCUUAGAUATT against EIF2B3 | -0.271 (inactive)
GCCUGUAAGUUAUUAAAGATT against ARL4D | -0.523 (inactive)
CGCCUACACUCCUACGUGUTT against ZDHHC24 | -0.695 (inactive)
CGCUCACAGUCAUACACGUTT against SLC39A7 | 0.0554 (inactive)
GCGCGUUGGUACAAUGGAATT against GOT1 | 0.0103 (inactive)
GGAACUUUUUCGUCGGUAUTT against RNGTT | -1.55 (active)
GAUGUAACAUUGACAUUGATT against NOTCH2 | 0.000598 (inactive)
GAACAGUGUUUGUCAGCAUTT against ASAH2 | 0.615 (inactive)
AUACUACGUUGAUUACAAATT against LRRTM1 | -0.528 (inactive)
GCACCAGGAUAUGUCUUAATT against YY1AP1 | 0.0453 (inactive)
GCAUCUAUGUAACAAAGAUTT against DLG4 | -0.498 (inactive)
AAAUCACACCAAACACUUATT against STX11 | -0.518 (inactive)
GGAUCAUGACCUAUGCUAATT against AKAP3 | 0.0138 (inactive)
CCACGCACAUACUAUCAAATT against HIVEP1 | 0.532 (inactive)
